For the first test, the target named is CRX (Homo sapiens, UniProt O43186 1-299). The test is described as follows: DAPPL (digital affinity profiling via proximity ligation, sequencing); 10 mM Tris-HCl pH 7.5, 50 mM NaCl, 1 mM DTT, 4% glycerol, room temperature, 30 min; GST-TFs on glutathione beads, 16-mer random dsDNA library, 0.1% formaldehyde crosslink after washing; high values mean tight binding. The following applies: protein: recombinant; tags: N-terminal GST; dsDNA, one strand shown. Put shortly:
(§1)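 Binding signal is given per hexamer as its read frequency for a factor divided by its frequency in the tag-only sample. GST-fused human transcription factors were expressed in yeast, captured on glutathione beads, barcoded with DNA and pooled with that sample, then incubated with 200 nmole of a 16-mer random double-stranded DNA library in Tris/NaCl/DTT/glycerol buffer for 30 min at room temperature. The pools were then washed, crosslinked, proximity-ligated, amplified by PCR and sequenced on an Illumina NextSeq500.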
Sequence of ETV1 (P50549 whole entry): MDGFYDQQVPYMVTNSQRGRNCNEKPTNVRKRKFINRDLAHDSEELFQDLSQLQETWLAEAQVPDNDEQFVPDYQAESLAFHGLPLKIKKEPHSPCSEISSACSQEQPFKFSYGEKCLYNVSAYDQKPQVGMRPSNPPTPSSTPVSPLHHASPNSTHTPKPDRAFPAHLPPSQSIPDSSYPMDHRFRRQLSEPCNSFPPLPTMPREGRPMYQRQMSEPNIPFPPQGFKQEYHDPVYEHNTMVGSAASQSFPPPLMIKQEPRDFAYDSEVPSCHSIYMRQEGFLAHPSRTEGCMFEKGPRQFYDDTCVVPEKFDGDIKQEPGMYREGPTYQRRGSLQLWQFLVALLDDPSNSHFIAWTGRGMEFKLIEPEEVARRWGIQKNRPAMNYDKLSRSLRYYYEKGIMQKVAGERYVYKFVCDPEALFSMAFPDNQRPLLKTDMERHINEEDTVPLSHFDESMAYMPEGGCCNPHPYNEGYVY
Sequence of CRX (O43186 whole entry, the tested form may be a part): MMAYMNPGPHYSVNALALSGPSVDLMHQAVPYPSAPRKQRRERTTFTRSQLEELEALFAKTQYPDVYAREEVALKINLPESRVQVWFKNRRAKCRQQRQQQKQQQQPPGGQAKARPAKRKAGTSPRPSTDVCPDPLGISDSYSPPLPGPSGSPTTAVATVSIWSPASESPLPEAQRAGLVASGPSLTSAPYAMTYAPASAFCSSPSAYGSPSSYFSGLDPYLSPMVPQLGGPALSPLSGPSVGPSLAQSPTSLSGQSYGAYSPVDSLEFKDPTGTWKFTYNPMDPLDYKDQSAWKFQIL
CTCCTT: the binding signal was 1.57 fold enrichment (6-mer frequency, TF over GST control).

For the sequence CTGTAT, the binding signal is 1.17 fold enrichment (6-mer frequency, TF over GST control).

On to ATGCTC, for which the binding signal was 1.38 fold enrichment (6-mer frequency, TF over GST control).

For the sequence CTATAT, the binding signal was 1.3 fold enrichment (6-mer frequency, TF over GST control).

As for CTCCAA, the binding signal was 1.14 fold enrichment (6-mer frequency, TF over GST control).

On to CTCAAT, for which the binding signal was 1.25 fold enrichment (6-mer frequency, TF over GST control).

For the sequence CCTAAT, the binding signal was 2.61 fold enrichment (6-mer frequency, TF over GST control).

With CTGGCT, the binding signal is 1.21 fold enrichment (6-mer frequency, TF over GST control).

As for TATTTG, the binding signal was 1.71 fold enrichment (6-mer frequency, TF over GST control).

As to CTTCGA, the binding signal was 1.49 fold enrichment (6-mer frequency, TF over GST control).

Turning to ACTATG, the binding signal was 1.02 fold enrichment (6-mer frequency, TF over GST control).

Regarding TAAACT, the binding signal was 1.72 fold enrichment (6-mer frequency, TF over GST control).

As to ATTCAC, the binding signal was 1.14 fold enrichment (6-mer frequency, TF over GST control).

Regarding CTACAC, the binding signal was 1.05 fold enrichment (6-mer frequency, TF over GST control).

For the sequence GTATTT, the binding signal was 1.73 fold enrichment (6-mer frequency, TF over GST control).

AATTTC: the binding signal is 1.49 fold enrichment (6-mer frequency, TF over GST control).

For TTTCAC, the binding signal was 1.14 fold enrichment (6-mer frequency, TF over GST control).

As for CTCGTC, the binding signal is 1.02 fold enrichment (6-mer frequency, TF over GST control).

Take CCTTCT: the binding signal is 1.92 fold enrichment (6-mer frequency, TF over GST control).

Take TTACGG: the binding signal is 1.86 fold enrichment (6-mer frequency, TF over GST control).

The target of a further test is ETV1 (Homo sapiens, UniProt P50549 1-477). Described as above. The conditions noted are these: protein: recombinant; tags: N-terminal GST; dsDNA, one strand shown. Put shortly:
as §1
With TTCCCG, the binding signal was 1.88 fold enrichment (6-mer frequency, TF over GST control).

As for CTTCCT, the binding signal is 3.18 fold enrichment (6-mer frequency, TF over GST control).

For the sequence TTGAAA, the binding signal was 1.16 fold enrichment (6-mer frequency, TF over GST control).

Take TACTCT: the binding signal is 1.47 fold enrichment (6-mer frequency, TF over GST control).

For TCCTCA, the binding signal was 1.48 fold enrichment (6-mer frequency, TF over GST control).

CCTCCC: the binding signal is 1.36 fold enrichment (6-mer frequency, TF over GST control).

For TGGTTT, the binding signal is 1.69 fold enrichment (6-mer frequency, TF over GST control).

For the sequence ATGAAC, the binding signal was 1.38 fold enrichment (6-mer frequency, TF over GST control).

As for AACCTG, the binding signal was 1.14 fold enrichment (6-mer frequency, TF over GST control).

In the case of ACAGCT, the binding signal is 1.08 fold enrichment (6-mer frequency, TF over GST control).

For the sequence AAATCA, the binding signal is 1.18 fold enrichment (6-mer frequency, TF over GST control).

Take TGGACT: the binding signal is 1.33 fold enrichment (6-mer frequency, TF over GST control).

As for TGAACT, the binding signal is 1.24 fold enrichment (6-mer frequency, TF over GST control).

AATCCC: the binding signal was 1.42 fold enrichment (6-mer frequency, TF over GST control).

As for TAAAGT, the binding signal is 1.21 fold enrichment (6-mer frequency, TF over GST control).

Consider CCTGGA, for which the binding signal is 1.41 fold enrichment (6-mer frequency, TF over GST control).

Turning to AAACCA, the binding signal was 1.09 fold enrichment (6-mer frequency, TF over GST control).

Consider CTGTCT, for which the binding signal was 1.4 fold enrichment (6-mer frequency, TF over GST control).

As for GCTCCA, the binding signal is 1.12 fold enrichment (6-mer frequency, TF over GST control).

Take CTTGGG: the binding signal is 1.38 fold enrichment (6-mer frequency, TF over GST control).

Turning to CTCCTT, the binding signal is 1.69 fold enrichment (6-mer frequency, TF over GST control).

Turning to CTGTAT, the binding signal was 1.39 fold enrichment (6-mer frequency, TF over GST control).

Take ATGCTC: the binding signal is 1.42 fold enrichment (6-mer frequency, TF over GST control).

As to CTATAT, the binding signal was 1.39 fold enrichment (6-mer frequency, TF over GST control).

Consider CTCCAA, for which the binding signal is 1.33 fold enrichment (6-mer frequency, TF over GST control).

Turning to CTCAAT, the binding signal is 1.27 fold enrichment (6-mer frequency, TF over GST control).

Take CCTAAT: the binding signal is 1.38 fold enrichment (6-mer frequency, TF over GST control).

As to CTGGCT, the binding signal is 1.1 fold enrichment (6-mer frequency, TF over GST control).

For the sequence TATTTG, the binding signal is 1.4 fold enrichment (6-mer frequency, TF over GST control).

In the case of CTTCGA, the binding signal was 1.35 fold enrichment (6-mer frequency, TF over GST control).

On to ACTATG, for which the binding signal is 1.24 fold enrichment (6-mer frequency, TF over GST control).

TAAACT: the binding signal is 1.2 fold enrichment (6-mer frequency, TF over GST control).

Turning to ATTCAC, the binding signal is 1.29 fold enrichment (6-mer frequency, TF over GST control).

As for CTACAC, the binding signal is 1.28 fold enrichment (6-mer frequency, TF over GST control).

As to GTATTT, the binding signal is 1.64 fold enrichment (6-mer frequency, TF over GST control).

Regarding AATTTC, the binding signal was 1.79 fold enrichment (6-mer frequency, TF over GST control).

With TTTCAC, the binding signal was 1.42 fold enrichment (6-mer frequency, TF over GST control).

As to CTCGTC, the binding signal is 1.45 fold enrichment (6-mer frequency, TF over GST control).

As to CCTTCT, the binding signal is 1.63 fold enrichment (6-mer frequency, TF over GST control).

With TTACGG, the binding signal is 1.25 fold enrichment (6-mer frequency, TF over GST control).

Another test concerns the target T1, ERF (Homo sapiens, UniProt P50548 1-548).
T1 sequence: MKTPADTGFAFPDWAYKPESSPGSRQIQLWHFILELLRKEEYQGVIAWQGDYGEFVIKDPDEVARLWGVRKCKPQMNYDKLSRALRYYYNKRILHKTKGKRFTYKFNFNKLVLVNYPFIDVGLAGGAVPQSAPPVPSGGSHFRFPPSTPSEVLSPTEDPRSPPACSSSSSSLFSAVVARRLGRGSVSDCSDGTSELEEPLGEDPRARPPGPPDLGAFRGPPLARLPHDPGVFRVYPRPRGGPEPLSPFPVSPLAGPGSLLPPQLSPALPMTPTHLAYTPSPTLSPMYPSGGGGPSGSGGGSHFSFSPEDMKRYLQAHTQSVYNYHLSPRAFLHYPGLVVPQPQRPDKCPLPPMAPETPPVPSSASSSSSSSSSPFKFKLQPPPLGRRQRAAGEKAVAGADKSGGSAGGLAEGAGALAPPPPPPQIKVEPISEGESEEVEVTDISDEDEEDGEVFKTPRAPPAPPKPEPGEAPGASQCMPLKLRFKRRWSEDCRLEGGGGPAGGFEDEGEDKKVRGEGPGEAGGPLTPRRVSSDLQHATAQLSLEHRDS
The description is as above. The following applies: protein: recombinant; tags: N-terminal GST; dsDNA, one strand shown. A digest of the protocol:
as §1
Turning to TTCCCG, the binding signal was 1.75 fold enrichment (6-mer frequency, TF over GST control).

In the case of CTTCCT, the binding signal is 2.9 fold enrichment (6-mer frequency, TF over GST control).

With TTGAAA, the binding signal is 1.13 fold enrichment (6-mer frequency, TF over GST control).

TACTCT: the binding signal was 1.46 fold enrichment (6-mer frequency, TF over GST control).

Regarding TCCTCA, the binding signal was 1.32 fold enrichment (6-mer frequency, TF over GST control).

Turning to CCTCCC, the binding signal was 1.59 fold enrichment (6-mer frequency, TF over GST control).

Regarding TGGTTT, the binding signal was 1.53 fold enrichment (6-mer frequency, TF over GST control).

As for ATGAAC, the binding signal was 1.26 fold enrichment (6-mer frequency, TF over GST control).

Regarding AACCTG, the binding signal was 1.17 fold enrichment (6-mer frequency, TF over GST control).

Regarding ACAGCT, the binding signal is 1.24 fold enrichment (6-mer frequency, TF over GST control).

On to AAATCA, for which the binding signal is 1.23 fold enrichment (6-mer frequency, TF over GST control).

Turning to TGGACT, the binding signal is 1.25 fold enrichment (6-mer frequency, TF over GST control).

With TGAACT, the binding signal is 1.31 fold enrichment (6-mer frequency, TF over GST control).

Regarding AATCCC, the binding signal is 1.44 fold enrichment (6-mer frequency, TF over GST control).

As for TAAAGT, the binding signal was 1.09 fold enrichment (6-mer frequency, TF over GST control).

With CCTGGA, the binding signal is 1.32 fold enrichment (6-mer frequency, TF over GST control).

For AAACCA, the binding signal was 1.16 fold enrichment (6-mer frequency, TF over GST control).

Take CTGTCT: the binding signal was 1.37 fold enrichment (6-mer frequency, TF over GST control).

As for GCTCCA, the binding signal was 1.26 fold enrichment (6-mer frequency, TF over GST control).

On to CTTGGG, for which the binding signal was 1.47 fold enrichment (6-mer frequency, TF over GST control).

CTCCTT: the binding signal was 1.86 fold enrichment (6-mer frequency, TF over GST control).

Turning to CTGTAT, the binding signal was 1.29 fold enrichment (6-mer frequency, TF over GST control).

Turning to ATGCTC, the binding signal was 1.33 fold enrichment (6-mer frequency, TF over GST control).

Take CTATAT: the binding signal was 1.48 fold enrichment (6-mer frequency, TF over GST control).

For the sequence CTCCAA, the binding signal is 1.32 fold enrichment (6-mer frequency, TF over GST control).

As to CTCAAT, the binding signal was 1.22 fold enrichment (6-mer frequency, TF over GST control).

For the sequence CCTAAT, the binding signal is 1.24 fold enrichment (6-mer frequency, TF over GST control).

Turning to CTGGCT, the binding signal is 1.43 fold enrichment (6-mer frequency, TF over GST control).

As for TATTTG, the binding signal is 1.34 fold enrichment (6-mer frequency, TF over GST control).

Regarding CTTCGA, the binding signal was 1.41 fold enrichment (6-mer frequency, TF over GST control).

On to ACTATG, for which the binding signal is 1.15 fold enrichment (6-mer frequency, TF over GST control).

Regarding TAAACT, the binding signal was 1.35 fold enrichment (6-mer frequency, TF over GST control).

In the case of ATTCAC, the binding signal was 1.21 fold enrichment (6-mer frequency, TF over GST control).

Regarding CTACAC, the binding signal was 1.31 fold enrichment (6-mer frequency, TF over GST control).

On to GTATTT, for which the binding signal was 1.47 fold enrichment (6-mer frequency, TF over GST control).

For the sequence AATTTC, the binding signal was 1.7 fold enrichment (6-mer frequency, TF over GST control).

For the sequence TTTCAC, the binding signal is 1.44 fold enrichment (6-mer frequency, TF over GST control).

Consider CTCGTC, for which the binding signal was 1.4 fold enrichment (6-mer frequency, TF over GST control).

Take CCTTCT: the binding signal is 1.5 fold enrichment (6-mer frequency, TF over GST control).

As to TTACGG, the binding signal is 1.36 fold enrichment (6-mer frequency, TF over GST control).

(Values after article PMC7862700, “An all-to-all approach to the identification of sequence-specific readers for epigenetic DNA modifications on cytosine”.)
